# Measurements reported in a collection of fitness landscapes (doi:10.1016/j.celrep.2020.107928).
# Whole data set: some 81,000 sequences, median “one-hybrid fitness for binding NBS DNA” near -0.1, cut for the highest 2% near 0.36. For the sample, the highest values were picked, then their nearest neighbours and some sequences at random.
# B1: Caulobacter ParB omega fusion; a variant is named by its letters at X, in order, B8GW30 (parent)
# chain: MESVVVGEPGMSEGRRGLGRGLSALLGEVDAAPAQAPGEQLGGSREAPIEILQRNPDQPRRTFREEDLEDLSNSIREKGVLQPILVRPSPDTAGEYQIVAGERAWRAAQRAGLKTVPIMVRELDDLAVLEIGIIENVQRADLNVLEEALSYKVLMEKFERTQENIAQTIGKSXSHVANXMRLLXLPDEVQSYLVSGELTAXHARAIAAAADPVALAKQIIEGGLSVRETEALARKAPNLSAGKSKGGRPPRVKDTDTQALESDLSSVLGLDVSIDHRGSTGTLTITYATLEQLDDLCNRLTRGI
# Variants of: B1
# Assay: one-hybrid fitness for binding NBS DNA (the Noc-binding site; scaled: cognate 1, non-cognate 0); higher = stronger binding
# Settings: with NBS DNA site
# How it was run: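 On M9-minus-histidine containing 0.1 mM IPTG and 5 mM 3-AT, E. coli USO cells with a HIS3 reporter, site 19 bp from the promoter, grew 48 hours at 37°C to select Caulobacter ParB libraries randomised at four specificity codons. Plasmids from before and after were Illumina-sequenced, with three replicate libraries pooled and variants under 10 reads left out. Fitness is the log change in variant-to-wild-type read ratio, rescaled against cognate and non-cognate.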
row,Variant,one-hybrid fitness for binding NBS DNA
1,RVGY,≤ 0.2
2,YYRE,≤ 0.2
3,EWTK,≤ 0.2
4,SFAV,≤ 0.2
5,RSFI,≤ 0.2
6,ETCC,≤ 0.2
7,HGGG,≤ 0.2
8,QTAK,≤ 0.2
9,QMSR,0.557
10,QMSN,≤ 0.2
11,QMSD,≤ 0.2
12,KFFY,≤ 0.2
13,TGSL,≤ 0.2
14,HQMR,≤ 0.2
15,YVSG,≤ 0.2
16,IRIE,≤ 0.2
17,RTTT,0.543
18,RFTT,0.269
19,RRTG,0.331
20,RRTQ,0.243
21,RTTN,≤ 0.2
22,RRTT,0.716
23,RTTD,≤ 0.2
24,RHTD,≤ 0.2

row,Variant,one-hybrid fitness for binding NBS DNA
1,RCTT,0.518
2,RPTT,≤ 0.2
3,RHTH,≤ 0.2
4,RHTT,0.427
5,QQII,≤ 0.2
6,KSMI,≤ 0.2
7,KVWM,≤ 0.2
8,KATR,≤ 0.2
9,ALTC,≤ 0.2
10,AHCL,≤ 0.2
11,HGAA,≤ 0.2
12,HRGN,≤ 0.2
13,REMS,≤ 0.2
14,CAHR,≤ 0.2
15,LWHP,≤ 0.2
16,QELW,≤ 0.2
17,YGQC,≤ 0.2
18,WRES,≤ 0.2
19,YVSL,≤ 0.2
20,HMQS,≤ 0.2
21,LYTW,≤ 0.2
22,RMTT,0.434
23,RETT,≤ 0.2
24,RLTT,0.454

row,Variant,one-hybrid fitness for binding NBS DNA
1,RKTP,≤ 0.2
2,RGTT,≤ 0.2
3,RKTC,0.275
4,RMTL,≤ 0.2
5,RMTK,≤ 0.2
6,RLTN,≤ 0.2
7,RKTT,0.666
8,RSTT,0.426
9,RLTD,≤ 0.2
10,DHNC,≤ 0.2
11,YATH,≤ 0.2
12,QISK,≤ 0.2
13,CLVT,≤ 0.2
14,DRWC,≤ 0.2
15,SNWL,≤ 0.2
16,SNVR,≤ 0.2
17,DAAD,≤ 0.2
18,TRAA,≤ 0.2
19,DDQR,≤ 0.2
20,RATQ,≤ 0.2
21,RITF,≤ 0.2
22,RITT,0.421
23,RATK,≤ 0.2
24,RITG,≤ 0.2

row,Variant,one-hybrid fitness for binding NBS DNA
1,RATT,0.415
2,TSFV,≤ 0.2
3,LPSF,≤ 0.2
4,RRWS,0.628
5,RRWN,0.222
6,RRWD,≤ 0.2
7,RRWF,≤ 0.2
8,RRWH,0.401
9,RRWP,≤ 0.2
10,HLQS,≤ 0.2
11,MSNG,≤ 0.2
12,HQPF,≤ 0.2
13,PSTH,≤ 0.2
14,GLWQ,≤ 0.2
15,RYTC,≤ 0.2
16,RYTT,0.461
17,RYTD,≤ 0.2
18,RYTR,0.469
19,RYTH,≤ 0.2
20,RYTP,≤ 0.2
21,RYTS,0.453
22,RYTN,≤ 0.2
23,RYTK,≤ 0.2
24,TSVC,≤ 0.2

row,Variant,one-hybrid fitness for binding NBS DNA
1,LPCE,≤ 0.2
2,YSAT,≤ 0.2
3,QALP,≤ 0.2
4,QKLN,≤ 0.2
5,QKLR,0.491
6,QSLR,0.452
7,QMLR,0.5
8,QALH,≤ 0.2
9,QKLP,≤ 0.2
10,QMLD,≤ 0.2
11,QMLH,≤ 0.2
12,QALR,0.424
13,QSLH,≤ 0.2
14,QSLD,≤ 0.2
15,DSDF,≤ 0.2
16,RWRC,≤ 0.2
17,PLVT,≤ 0.2
18,DMHW,≤ 0.2
19,TRSF,≤ 0.2
20,IKKC,≤ 0.2
21,QHLP,≤ 0.2
22,QHLH,≤ 0.2
23,QTLH,0.223
24,QTLN,≤ 0.2

row,Variant,one-hybrid fitness for binding NBS DNA
1,QTLR,0.639
2,QILR,0.335
3,QCLR,0.562
4,QPLR,≤ 0.2
5,QHLR,0.445
6,WSWT,≤ 0.2
7,AVHS,≤ 0.2
8,GHKE,≤ 0.2
9,MTRR,0.273
10,QQYP,≤ 0.2
11,QQHR,0.683
12,QQAP,≤ 0.2
13,QQAN,≤ 0.2
14,QQRE,0.332
15,QQHF,≤ 0.2
16,QQHG,≤ 0.2
17,QQYR,0.578
18,DQYR,≤ 0.2
19,QQRR,1.09
20,DQRR,≤ 0.2
21,QQAR,0.654
22,KIQL,≤ 0.2
23,YWII,≤ 0.2
24,AFHM,≤ 0.2

row,Variant,one-hybrid fitness for binding NBS DNA
1,TVSR,≤ 0.2
2,PDRQ,≤ 0.2
3,TNMG,≤ 0.2
4,QQGC,≤ 0.2
5,QQGR,0.672
6,NQFR,≤ 0.2
7,QQGK,≤ 0.2
8,QQLR,0.567
9,QQCK,≤ 0.2
10,QQFR,0.491
11,QQCR,0.63
12,QQLG,≤ 0.2
13,QQLM,≤ 0.2
14,QQCD,≤ 0.2
15,TPFT,≤ 0.2
16,ATSG,≤ 0.2
17,VDTI,≤ 0.2
18,HTCG,≤ 0.2
19,PHKP,≤ 0.2
20,NAEM,≤ 0.2
21,IYRA,≤ 0.2
22,LQHD,≤ 0.2
23,WGPQ,≤ 0.2
24,LPFS,≤ 0.2

row,Variant,one-hybrid fitness for binding NBS DNA
1,QQSG,≤ 0.2
2,QQQD,≤ 0.2
3,QQWM,≤ 0.2
4,QQSC,≤ 0.2
5,QQQP,≤ 0.2
6,QQEG,≤ 0.2
7,QQWR,0.514
8,QQQR,0.586
9,QQWY,≤ 0.2
10,QQER,0.426
11,QQEY,≤ 0.2
12,QQSR,0.635
13,YILL,≤ 0.2
14,KDKK,≤ 0.2
15,ANDS,≤ 0.2
16,PLNC,≤ 0.2
17,EYLC,≤ 0.2
18,RVEC,≤ 0.2
19,GVRI,≤ 0.2
20,ESSI,≤ 0.2
21,DESV,≤ 0.2
22,QPGN,≤ 0.2
23,QRGN,0.418
24,QMGN,≤ 0.2

row,Variant,one-hybrid fitness for binding NBS DNA
1,QCGN,≤ 0.2
2,QMGP,≤ 0.2
3,QCGH,0.282
4,QRGF,0.33
5,QMGS,0.42
6,QCGS,0.487
7,QRGH,0.616
8,QPGS,≤ 0.2
9,QSGS,0.358
10,NPLC,≤ 0.2
11,QMPM,≤ 0.2
12,ANEK,≤ 0.2
13,DSVS,≤ 0.2
14,KKWY,≤ 0.2
15,CPMG,≤ 0.2
16,LRFA,≤ 0.2
17,LPEF,≤ 0.2
18,WQTP,≤ 0.2
19,ANVT,≤ 0.2
20,ITKV,≤ 0.2
21,TWPS,≤ 0.2
22,FCRR,0.277
23,LVQT,≤ 0.2
24,QRGM,0.436

row,Variant,one-hybrid fitness for binding NBS DNA
1,QRGP,0.301
2,QCGM,≤ 0.2
3,QCGC,0.244
4,QRGC,0.402
5,QSGM,≤ 0.2
6,QSGQ,≤ 0.2
7,QCGQ,0.24
8,QPGC,≤ 0.2
9,QRGD,0.293
10,QRGQ,0.435
11,QRGS,0.7
12,VHHD,≤ 0.2
13,KQFT,≤ 0.2
14,IGSG,≤ 0.2
15,ERAV,≤ 0.2
16,LHVR,≤ 0.2
17,AGVC,≤ 0.2
18,QSQV,≤ 0.2
19,LPLC,≤ 0.2
20,DDTM,≤ 0.2
21,HYPY,≤ 0.2
22,IAHC,≤ 0.2
23,SVFR,≤ 0.2
24,YVTV,≤ 0.2

row,Variant,one-hybrid fitness for binding NBS DNA
1,PPVI,≤ 0.2
2,KLLL,≤ 0.2
3,QRPT,0.576
4,QAPT,0.23
5,QRIP,≤ 0.2
6,QRIT,0.678
7,QCIT,0.432
8,QPIT,≤ 0.2
9,QRPG,≤ 0.2
10,QSIT,0.353
11,RPKK,≤ 0.2
12,VPVE,≤ 0.2
13,TFHR,≤ 0.2
14,VTIG,≤ 0.2
15,DETM,≤ 0.2
16,LSSE,≤ 0.2
17,IPSD,≤ 0.2
18,QCKS,0.711
19,QPKS,≤ 0.2
20,QSKS,0.645
21,QSKH,0.587
22,QSDH,≤ 0.2
23,QIKS,0.497
24,QIVS,≤ 0.2

row,Variant,one-hybrid fitness for binding NBS DNA
1,QNKS,0.355
2,QSVH,≤ 0.2
3,QIKN,0.223
4,TVQG,≤ 0.2
5,DATH,≤ 0.2
6,YDTE,≤ 0.2
7,TATG,≤ 0.2
8,KRHE,≤ 0.2
9,MHPT,≤ 0.2
10,RINQ,≤ 0.2
11,QTFG,≤ 0.2
12,QTFF,≤ 0.2
13,QTAR,0.768
14,QTAQ,0.251
15,QTFR,0.584
16,QTAY,0.306
17,SPYR,≤ 0.2
18,SHAM,≤ 0.2
19,QYNA,0.269
20,QYVA,≤ 0.2
21,QYKA,0.531
22,QYYA,0.271
23,QYDA,≤ 0.2
24,QYRA,0.558

row,Variant,one-hybrid fitness for binding NBS DNA
1,QPFC,≤ 0.2
2,FPTR,≤ 0.2
3,KLDM,≤ 0.2
4,RRSY,0.393
5,RPQY,≤ 0.2
6,RCAY,≤ 0.2
7,RCQY,≤ 0.2
8,RRHY,0.452
9,RSHY,≤ 0.2
10,RRQY,0.525
11,RRFY,0.314
12,RSSY,≤ 0.2
13,RRAY,0.405
14,RCSY,≤ 0.2
15,RCHY,0.215
16,SRQM,≤ 0.2
17,LMKG,≤ 0.2
18,SMNN,≤ 0.2
